From PubChem BioAssay AID504451 (NMMLSC, 2011)
In all, about 2,000 compounds went through this assay and about 80 (4%) were called active. The sample holds actives, similar compounds and a random draw of the others, so the mix is not that of the screen. Values without a mark were called inactive.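 Rule for the calls: active = aptamer displacement above 40%, near three times the noise of non-fluorescent compounds, on plates passing quality checks; inactive = the rest.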

What follows are compounds tested against Beta-adrenergic receptor kinase 1 (Homo sapiens) (UniProt P25098) (assay: GRK2 aptamer-displacing inhibitors, retest, confirmation, biochemical, cherry pick 1, bead flow cytometry (AID 504451;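 note: negative values mostly reflect intrinsic compound fluorescence rather than true enhancement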)). Settings: bead-bound GRK2, FAM-aptamer displacement, at 10 µM, active compounds read high.
Chain of Beta-adrenergic receptor kinase 1 (Homo sapiens) (P25098 whole entry, looked up): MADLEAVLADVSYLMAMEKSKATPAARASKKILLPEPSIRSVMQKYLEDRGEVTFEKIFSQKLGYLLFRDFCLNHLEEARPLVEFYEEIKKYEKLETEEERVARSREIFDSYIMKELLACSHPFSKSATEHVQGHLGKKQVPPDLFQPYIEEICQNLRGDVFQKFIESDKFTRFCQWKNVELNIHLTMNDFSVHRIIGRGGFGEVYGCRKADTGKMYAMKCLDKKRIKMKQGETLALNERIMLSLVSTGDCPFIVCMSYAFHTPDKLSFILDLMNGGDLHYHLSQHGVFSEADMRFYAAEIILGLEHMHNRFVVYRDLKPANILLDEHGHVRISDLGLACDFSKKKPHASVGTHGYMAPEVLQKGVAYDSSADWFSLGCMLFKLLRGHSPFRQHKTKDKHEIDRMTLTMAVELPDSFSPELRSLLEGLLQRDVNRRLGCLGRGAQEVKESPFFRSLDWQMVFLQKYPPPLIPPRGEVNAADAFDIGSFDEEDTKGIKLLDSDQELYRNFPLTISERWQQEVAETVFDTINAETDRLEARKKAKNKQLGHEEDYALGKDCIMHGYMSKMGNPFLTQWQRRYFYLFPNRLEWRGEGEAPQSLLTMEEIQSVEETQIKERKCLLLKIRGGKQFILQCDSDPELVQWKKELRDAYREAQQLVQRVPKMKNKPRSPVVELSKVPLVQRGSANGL

Q: How did the aptamer displacement turn out when COc1ccc(N2C(=O)/C(=C/c3ccco3)C(=O)NC2=S)cc1 was run?
A: Its aptamer displacement is 86.6% (active).

Q: O=C1NC(=O)N(Cc2ccco2)C(=O)/C1=C\c1cccn1CCOc1ccccc1 was tested. Which aptamer displacement did it give?
A: The aptamer displacement was 0.73%.

Q: Cc1c(C(=O)O)cccc1-n1c(C)cc(/C=C2\C(=O)NC(=O)N(c3ccc4c(c3)OCO4)C2=O)c1C was tested. Which aptamer displacement did it give?
A: Its aptamer displacement is 37.1%.
